A short description of assay [1]: Primary qHTS for inhibitors of nuclear receptor binding SET domain protein 2 (NSD2) in an RCH-ACV wild type WT cells (2C) (AID 1645877; note: nearly all actives have a fitted effect of over 70% in size; note: potency is the fitted concentration of half-maximal effect; for activity change, negative = cell killing: % is set by controls: 0 for no effect and ±100 for the full control effect). (Quantitative high-throughput screening tests each substance at several concentrations.)
The target of assay [2] is Glutathione peroxidase 1 (Homo sapiens) (UniProt P07203). Kind of assay: Primary qHTS Assay for Inhibitors of Recombinant Selenoprotein Glutathione Peroxidase 1 (GPX1) (AID 1845191). For activity, negative = inhibition: % is set by controls: 0 for no effect and ±100 for the full control effect. Note: nearly all actives have a fitted effect of over 65% in size. In a few lines: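 GR-coupled readout: NADPH consumption tracked by fluorescence, ex 340/em 450 nm, at t=0 and after 15 min at RT. Final mix 10 nM GPX1, 1 mM GSH, 0.5 mM CHP, 0.5 mM NADPH, 100 nM GR, 0.01% BSA, following 30 min enzyme–compound preincubation.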

The target of assay [3] is Phospholipid hydroperoxide glutathione peroxidase GPX4 (Homo sapiens) (UniProt P36969). Kind of assay: Primary qHTS Assay for Inhibitors of Recombinant Selenoprotein Glutathione Peroxidase 4 (GPX4) (AID 1845192). For activity change, negative = inhibition: series mostly up to about 50 µM; % is set by controls: 0 for no effect and ±100 for the full control effect. Note: nearly all actives have a fitted effect of over 65% in size. A digest of the protocol: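 Steps: GPX4 plus compound, 30 min RT; add GR/GSH/NADPH master mix; start with cumene hydroperoxide; read 340/450 nm fluorescence at 0 and 15 min. Finals were 200 nM GPX4, 1 mM GSH, 0.5 mM CHP, 0.5 mM NADPH, 100 nM GR.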

Assay [4] addresses Luciferin 4-monooxygenase (Photinus pyralis) (UniProt P08659). As to the kind of experiment: Primary firefly luciferase (FLuc) qHTS assay for identification of artifact compounds. (AID 1845220).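 For activity change, negative = inhibition: series mostly up to about 54 µM; plate controls were DMSO vehicle for no effect and no enzyme for full effect.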 Note: nearly all actives have a fitted effect of over 60% in size. A digest of the protocol:
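Enzymatic FLuc inhibition assay: compounds pre-exposed to luciferin/ATP (10 uM each) for 15 min, then purified P. pyralis enzyme at 10 nM added. Read-out: luminescence at 5 min.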

A short description of assay [5]: Primary fluorescence-based thiol-reactive (MSTI) qHTS assay for identification of artifact compounds. (AID 1845221).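 For activity change, negative = thiol reactive: series mostly up to about 54 µM; thiol-reactive compounds lower the probe fluorescence signal.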 Note: nearly all actives have a fitted effect of over 65% in size. Note: potency is the fitted concentration of half-maximal effect. In a few lines:
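Curve-fitted percent inhibition (4-parameter Hill) derived from fluorescence, Ex 525/Em 598 nm, scaled with Acetyl-MSTI and MSTI; 1 h incubation at room temperature.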

The test system of assay [6] is Nanoluciferase (engineered Oplophorus gracilirostris luciferase). As to the kind of experiment: Primary Nanoluciferase (NLuc) qHTS assay for identification of artifact compounds. (AID 1845222).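 Note: NLuc secreted into diluted conditioned medium of S16 cells; series mostly up to about 54 µM; 0% = DMSO and -100% = no enzyme.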 A digest of the protocol: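 S16 cell supernatant NLuc, 1:55; cpds qHTS; 15 min RT dark; Nano-Glo substrate 1:100, 5 min; luminescence; Hill fit of % inhibition.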
Assay [7] is described as follows: Primary redox qHTS assay for identification of artifact compounds. (AID 1845223).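 Note: 0% = DMSO and 100% = reference compound.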 A digest of the protocol:
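Redox-cycling detection via DTT (250 uM final) oxidation coupled to Amplex Red (25 uM)/HRP (250 mU/mL) in HBSS. 15 min preincubation plus 30 min after DTT, room temperature. Ex/Em 525/598 nm; 4-parameter Hill fit against DMSO and 10 uM DA3003.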

Consider 18 compounds from PubChem BioAssay (NCATS).

Values without a mark were called inactive. Results filed as inconclusive are left out. Activity calls are given as the source filed them. Calls come from the whole dose curve; as a rule, active = well fitted curve in the direction sought with a large enough effect; inconclusive = small, poorly fitted or top-dose-only effect, or another doubt; inactive = no such curve, though single readings can be large; an effect the other way counts as inactive or inconclusive.

Sequence of Phospholipid hydroperoxide glutathione peroxidase GPX4 (Homo sapiens) (P36969 whole entry, looked up): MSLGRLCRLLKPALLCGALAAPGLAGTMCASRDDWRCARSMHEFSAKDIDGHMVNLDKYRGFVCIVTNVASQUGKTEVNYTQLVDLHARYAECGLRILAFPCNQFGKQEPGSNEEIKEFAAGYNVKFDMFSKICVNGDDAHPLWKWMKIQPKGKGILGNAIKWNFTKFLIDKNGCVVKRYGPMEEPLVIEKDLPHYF
Sequence of Glutathione peroxidase 1 (Homo sapiens) (P07203 whole entry, looked up): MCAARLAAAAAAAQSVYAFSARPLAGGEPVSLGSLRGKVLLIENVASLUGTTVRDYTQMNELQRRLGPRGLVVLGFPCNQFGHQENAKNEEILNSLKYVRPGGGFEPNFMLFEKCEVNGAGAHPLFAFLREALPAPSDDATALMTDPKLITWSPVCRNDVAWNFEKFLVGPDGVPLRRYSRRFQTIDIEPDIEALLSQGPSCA

In the case of `COC(=O)c1cc(OC)c(O[C@@H]2O[C@@H](C)[C@H](O)[C@@H](O)[C@H]2O)c(OC)c1`, the Potency entry in assay [1], in assay [2], in assay [3], in assay [4], in assay [5] and in assay [6] was “inactive” each time. In assay [7], the Potency entry was “inactive”.
`C/C=C1\[C@H](O[C@@H]2O[C@H](CO)[C@@H](O)[C@H](O)[C@H]2O)OC=C(C(=O)OC)[C@H]1CC(=O)O`: the Potency entry in assay [1], in assay [2], in assay [3], in assay [4], in assay [5] and in assay [6] was “inactive” each time. Besides, the Potency result in assay [7] was “inactive”.
On to `CCC(C)C(=O)OC1CC(O)C23C4OCC5(C(O)CC2C1(C)C(O)O4)C3C(=O)CC1(C)C(c2ccoc2)CC2OC215` (stereo unspecified), for which the Potency in assay [1] is 126 nM (active). Besides, the Potency result in assay [2], in assay [3], in assay [4], in assay [5], in assay [6] and in assay [7] was “inactive” in each case.
On to `C=CC(C)(C)C12C=C(OC)C(=O)N3C(C(C)C)C(=O)NC31N(OC)c1ccccc12` (stereo unspecified), for which the Potency result in assay [1], in assay [2], in assay [3], in assay [4], in assay [5] and in assay [6] was “inactive” in each case. In addition, the Potency result in assay [7] is “inactive”.
As to `O=[N+]([O-])c1cccc2[nH]c(CNc3nc(N4CCOCC4)nc4c3ncn4-c3ccsc3)nc12`, the Potency in assay [1] is 64.9 nM (active); in assay [5], 10600 nM (active). In addition, the Potency entry in assay [2], in assay [3], in assay [4], in assay [6] and in assay [7] was “inactive” each time.
As for `CCCCNc1ncc2c(-c3ccc(F)cc3)nn(CC3CCC(N)CC3)c2n1` (stereo unspecified), the Potency in assay [1] was 1620 nM (active). Besides, the Potency result in assay [2], in assay [3], in assay [4], in assay [5], in assay [6] and in assay [7] was “inactive” throughout.
As for `C[C@@H]1CC[C@]2(C(=O)O)CC[C@]3(C)C(=CCC4[C@@]5(C)CC[C@H](O)C(C)(C)C5C(O)C[C@]43C)[C@@H]2[C@]1(C)O` (stereo partly specified), the Potency entry in assay [1], in assay [2], in assay [3], in assay [4], in assay [6] and in assay [7] was “inactive” throughout. The Potency in assay [5] is 13000 nM (active).
Turning to `COC(=O)C12CCC(C)C(C)C1C1=CCC3C4(C)CCC(OC(C)=O)C(C)(C)C4CCC3(C)C1(C)CC2` (stereo unspecified), the Potency entry in assay [1], in assay [2], in assay [3], in assay [4], in assay [5] and in assay [6] was “inactive” each time. Also, the Potency result in assay [7] is “inactive”.
Take `C=C1C(=O)O[C@H](CCC)[C@H]1C(=O)O`: the Potency result in assay [1], in assay [2], in assay [3], in assay [4], in assay [5] and in assay [6] was “inactive” in each case. Also, in assay [7], the Potency result is “inactive”.
Take `O=C(NCc1cccc(O)c1)Nc1nc(-c2ccncc2)cs1`: the Potency in assay [1] is 2350 nM (active). The Potency entry in assay [2], in assay [3], in assay [4], in assay [5], in assay [6] and in assay [7] was “inactive” each time.
With `NC1CCC(Nc2cc(-c3cccc(NCc4cccc(F)c4)n3)c(Cl)cn2)CC1` (stereo unspecified), the Potency in assay [1] is 72.8 nM (active). The Potency entry in assay [2], in assay [3], in assay [4], in assay [5], in assay [6] and in assay [7] was “inactive” in each case.
As to `O=C1C=CC2OC(c3ccccc3)C(O)C2O1` (stereo unspecified), the Potency was 4590 nM (active) in assay [1] and 23800 nM (active) in assay [5]. Besides, the Potency result in assay [2], in assay [3], in assay [4], in assay [6] and in assay [7] was “inactive” in each case.
Regarding `C/C1=C\[C@H]2OC(=O)[C@@H](C)[C@@H]2CC/C(C(=O)O)=C/CC1`, the Potency result in assay [1], in assay [2], in assay [3], in assay [4], in assay [6] and in assay [7] was “inactive” in each case. Moreover, the Potency in assay [5] is 11900 nM (active).
In the case of `C[C@@H]1O[C@@H](O[C@H]2[C@H](O)[C@@H](O[C@@H]3O[C@H](CO)[C@@H](O)[C@H](O[C@@H]4O[C@H](CO)[C@@H](O)[C@H](O)[C@H]4O)[C@H]3O)[C@H](O[C@H]3CC[C@@]4(C)C(=CC[C@@H]5C4CC[C@@]4(C)C5C[C@@H]5OC6(CC[C@@](C)(CO[C@@H]7O[C@H](CO)[C@@H](O)[C@H](O)[C@H]7O)O6)[C@@H](C)[C@@H]54)C3)O[C@@H]2CO)[C@H](O)[C@H](O)[C@H]1O` (stereo partly specified), the activity change, negative = cell killing in assay [1] is -26.3% [at 9.23 µM]. The activity, negative = inhibition in assay [2] was -7.69% [at 9.52 µM]; in assay [6], -0.894% [at 11.6 µM]. For the same compound, the values for the activity change, negative = inhibition in assay [3] and in assay [4] were -8.14% [at 9.73 µM] and -3.7% [at 11.6 µM], respectively. For the same compound, the activity change, negative = thiol reactive in assay [5] was 201% [at 11.5 µM]. Moreover, the redox activity (% of DA3003) in assay [7] is 7.08% [at 11.5 µM].
Regarding `COC(=O)c1cc(OC)cc(OC)c1C(=O)c1c(OC)cc2c(c1O)C1CCCC(C)(O2)O1` (stereo unspecified), the Potency entry in assay [1], in assay [2], in assay [3], in assay [4], in assay [5] and in assay [6] was “inactive” each time. For the same compound, the Potency entry in assay [7] is “inactive”.
In the case of `O=C(Nc1ccn[nH]1)c1c(F)cccc1F`, the Potency result in assay [1], in assay [2], in assay [3], in assay [4], in assay [5] and in assay [6] was “inactive” each time. Further, in assay [7], the Potency result is “inactive”.
`CNS(=O)(=O)c1ccccc1Nc1nc(Nc2ccc(N3CCN(C)CC3)cc2OC)ncc1Cl`: the Potency is 649 nM (active) in assay [1] and 2380 nM (active) in assay [5]. Also, the Potency entry in assay [2], in assay [3], in assay [4], in assay [6] and in assay [7] was “inactive” each time.
For the compound `Cn1ncnc1COc1nn2c(-c3cc(F)ccc3F)nnc2cc1C(C)(C)C`, the Potency in assay [1] was 1030 nM (active). Moreover, the Potency result in assay [2], in assay [3], in assay [4], in assay [5], in assay [6] and in assay [7] was “inactive” throughout.
